These results are taken from PubChem BioAssay (Tox21).

A short description of test [1]: Nuclear factor erythroid 2-related factor 2/antioxidant responsive element (Nrf2/ARE) small molecule agonists: qHTS cell viability counter screen in human keratinocytes (AID 1919968; active = well fitted curve in the direction sought with a large enough effect in the repeat runs; an effect the other way counts as inactive or inconclusive; note: nearly all actives have a fitted effect of over 55% in size). The method, boiled down: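 HaCaT ARE reporter line, 1,500 cells/well; 5 h settle, 37 C/5% CO2; cpd in DMSO pinned; 23 h exposure; CellTiter-Fluor, 1 h; fluorescence.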
(In qHTS, concentration-response curves come from the screen itself.)

Test [2] in a line: Nuclear factor erythroid 2-related factor 2/antioxidant responsive element (Nrf2/ARE) small molecule agonists: luciferase reporter gene qHTS assay in human keratinocytes (AID 1919969). Note: nearly all actives have a fitted effect of over 35% in size. A general note: In a reporter assay the amount or activity of a reporter protein is the signal.
Test [3] has as its target Gonadotropin-releasing hormone receptor (Homo sapiens) (UniProt P30968). Put plainly: Human gonadotropin-releasing hormone receptor (GnRHR) small molecule agonists, calcium flux assay in GnRHR-HEK293 cells (AID 1920063). Note: nearly all actives have a fitted effect of over 35% in size. The method, boiled down:
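GnRHR-HEK293, 1500 cells/well, 18 h 37 C/5% CO2; Ca dye 1 h 37 C; cpd pinned (DMSO), agonist mode; kinetic FL 480/540, 3 min, 1 s reads; 15 conc, n=3.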

For test [4], the target named is KiSS-1 receptor (Homo sapiens) (UniProt Q969F8). Put plainly: Human kisspeptin (KISS1R) small molecule agonists, calcium flux assay in KISS1R-HEK293 cells (AID 1920064; active = well fitted curve in the direction sought with a large enough effect in the repeat runs; an effect the other way counts as inactive or inconclusive). The method, boiled down: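 Stable human KISS1R HEK293 line; 18 h plating, 37 C/5% CO2; calcium dye 1 h 37 C; compound pin transfer; kinetic fluorescence Ex/Em 480/540, 3 min.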
Sequence of KiSS-1 receptor (Homo sapiens) (Q969F8 whole entry, looked up): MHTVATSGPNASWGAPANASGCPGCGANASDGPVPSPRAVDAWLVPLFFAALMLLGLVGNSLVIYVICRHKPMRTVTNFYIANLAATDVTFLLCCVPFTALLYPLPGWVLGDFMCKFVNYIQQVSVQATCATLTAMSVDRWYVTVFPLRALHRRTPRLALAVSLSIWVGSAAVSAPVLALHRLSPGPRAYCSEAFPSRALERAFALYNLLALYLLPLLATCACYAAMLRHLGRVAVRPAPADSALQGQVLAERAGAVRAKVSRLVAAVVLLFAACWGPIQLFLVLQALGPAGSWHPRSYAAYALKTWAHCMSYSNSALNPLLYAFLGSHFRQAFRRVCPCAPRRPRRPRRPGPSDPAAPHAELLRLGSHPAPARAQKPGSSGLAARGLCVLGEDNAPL
In general terms: Calcium flux is commonly read through the fluorescence of an indicator in the cells.

Test [5] is described as follows: G protein-coupled receptor (GPCR) small molecule agonists, calcium flux assay: HEK293 wild type cell line counter screen (AID 1920065). The method, boiled down:
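Kinetic fluorescence at Ex/Em 480/540, recorded every second over 3 min, served as the read-out after compound addition. Each compound was tested at 15 concentrations in triplicate on cells pre-loaded with calcium dye for 1 h.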

Test [6] can be described thus: p53 small molecule agonists, cell-based qHTS assay with human liver microsomes (AID 1963577).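 Note: p53 response element beta-lactamase reporter cells with liver microsomes plus NADPH.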 The method, boiled down:
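HLM-supplemented p53RE-bla reporter assay: 16 h compound exposure at 37 C, microsomes and NADPH each 0.5 mg/mL final, read by fluorescence intensity.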

The nature of test [7]: p53 small molecule agonists, cell-based qHTS assay with rat liver microsomes (AID 1963578). The essentials: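 Quantitative HTS of the Tox21 10K library: p53RE-bla cells, rat liver microsomes plus NADPH at 0.5 mg/mL final each, 16 h at 37 C, beta-lactamase fluorescence detection.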
Test [8] is described as follows: p53 small molecule agonists, cell-based qHTS assay with human liver microsomes: qHTS cell viability counter screen (AID 1963579). Note: nearly all actives have a fitted effect of over 45% in size. The method, boiled down: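 Viability of p53RE-bla cells is measured as CellTiter-Glo luminescence following a 16 h, 37 C incubation with compound, liver microsomes from human donors and NADPH.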
The nature of test [9]: p53 small molecule agonists, cell-based qHTS assay with rat liver microsomes: qHTS cell viability counter screen (AID 1963580). Note: nearly all actives have a fitted effect of over 45% in size. The method, boiled down:
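Viability is assessed in parallel with the p53 reporter read: HCT-116 p53RE-bla cells receive compounds plus rat microsomes and NADPH (0.5 mg/mL final apiece), incubate 16 h at 37 C, and then CellTiter-Glo luminescence is recorded.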

Test [10] is described as follows: p53 small molecule agonists, cell-based qHTS assay: qHTS cell viability counter screen (AID 1963581). Note: nearly all actives have a fitted effect of over 45% in size. The method, boiled down:
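HCT-116 p53RE-bla cells, 4,000/well, plated 5 h before compound pin transfer; 16 h at 37 C; bla substrate 2 h RT; then CellTiter-Glo, 30 min RT, luminescence.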

Test [11] is described as follows: p53 small molecule agonists, cell-based qHTS assay (AID 1963582; active = well fitted activation curve with a large enough effect in the signal ratio in the repeat runs, not every such curve was filed as active; the % refers to the signal ratio). The essentials: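 Reporter line: p53RE-bla. Pre-incubation 5 h, 37 C, 5% CO2; compound (DMSO, pin tool) 16 h, 37 C; B/G FRET substrate 2 h RT; fluorescence intensity read.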
For test [12], the target named is 5-hydroxytryptamine receptor 2A (Homo sapiens) (UniProt P28223). The test can be described thus: 5-hydroxytryptamine receptor 2A (HTR2A) small molecule agonists, cell-based qHTS assay (AID 1963587). Note: nearly all actives have a fitted effect of over 30% in size. The essentials: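 CHO cells stably expressing human HTR2A, plated 18 h, loaded with calcium dye 1 h at 37 C. Agonist mode: compounds added and intracellular calcium fluorescence recorded kinetically for 2 min at 1 sec intervals.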
Sequence of 5-hydroxytryptamine receptor 2A (Homo sapiens) (P28223 whole entry, looked up): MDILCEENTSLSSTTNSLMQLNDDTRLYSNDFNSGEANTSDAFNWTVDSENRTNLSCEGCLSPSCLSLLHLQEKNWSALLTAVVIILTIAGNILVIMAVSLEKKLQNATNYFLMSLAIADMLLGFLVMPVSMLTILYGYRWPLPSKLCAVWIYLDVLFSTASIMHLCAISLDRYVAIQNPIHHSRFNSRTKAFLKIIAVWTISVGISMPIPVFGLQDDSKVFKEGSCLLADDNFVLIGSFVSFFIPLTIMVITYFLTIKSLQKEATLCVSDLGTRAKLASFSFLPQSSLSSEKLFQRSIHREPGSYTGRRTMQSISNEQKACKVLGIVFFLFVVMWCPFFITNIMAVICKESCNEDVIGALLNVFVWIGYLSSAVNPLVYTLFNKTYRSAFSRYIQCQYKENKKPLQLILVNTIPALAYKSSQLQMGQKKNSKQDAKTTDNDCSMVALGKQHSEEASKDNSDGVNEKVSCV

In test [13] the target is Muscarinic acetylcholine receptor M1 (Homo sapiens) (UniProt P11229). The test can be described thus: Cholinergic receptor muscarinic 1 (CHRM1) small molecule antagonists, cell-based qHTS assay (AID 1963588). Note: nearly all actives have a fitted effect of over 40% in size. Note: potency is the fitted concentration of half-maximal effect. The method, boiled down: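 CHRM1-CHO calcium-flux assay, antagonist mode. Cells were seeded 18 h, dye-loaded 1 h at 37 C and given compound for 5 min at RT, then acetylcholine was added at 50nM. FDSS fluorescence was read 3 min; 15 concentrations, three runs.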
Sequence of Muscarinic acetylcholine receptor M1 (Homo sapiens) (P11229 whole entry, looked up): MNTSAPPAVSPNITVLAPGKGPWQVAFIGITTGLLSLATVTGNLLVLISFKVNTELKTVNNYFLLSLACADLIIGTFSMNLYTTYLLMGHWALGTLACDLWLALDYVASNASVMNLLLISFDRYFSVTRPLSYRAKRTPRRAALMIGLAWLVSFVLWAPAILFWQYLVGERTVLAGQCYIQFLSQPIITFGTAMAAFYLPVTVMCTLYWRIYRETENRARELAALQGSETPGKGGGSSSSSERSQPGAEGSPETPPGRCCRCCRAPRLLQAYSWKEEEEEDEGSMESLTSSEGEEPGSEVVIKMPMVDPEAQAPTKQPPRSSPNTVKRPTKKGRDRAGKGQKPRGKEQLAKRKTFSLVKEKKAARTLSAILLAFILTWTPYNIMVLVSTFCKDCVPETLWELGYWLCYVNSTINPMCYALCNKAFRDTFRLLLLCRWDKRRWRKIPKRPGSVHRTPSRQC

Test [14] has the same target. The test can be described thus: Cholinergic receptor muscarinic 1 (CHRM1) small molecule agonists, cell-based qHTS assay (AID 1963589). Note: nearly all actives have a fitted effect of over 35% in size. The essentials: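 Human M1 in stable CHO line; 18 h plating, 1 h dye load 37 C; cpd added (agonist mode); Ca2+ fluorescence kinetic read, 1 s intervals; 15 conc, 3 runs.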
Test [15] is described as follows: cAMP Responsive Elements (CRE) small molecule antagonists, cell-based qHTS assay (AID 1963591; active = well fitted inhibition curve with a large enough effect in the signal ratio in the repeat runs, not every such curve was filed as active; the % refers to the signal ratio). The method, boiled down: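 Beta-lactamase reporter read by FRET substrate (LiveBLAzer B/G) after 2 h at room temperature. CRE-bla HEK293T cells had received compound plus 0.25 uM (final) NKH477 for 3 h at 37 °C.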
In test [16] the target is Beta-2 adrenergic receptor (Homo sapiens) (UniProt P07550). The test can be described thus: Adrenergic beta2 receptor (ADRB2) small molecule antagonists, cell-based qHTS assay (AID 1963592). Note: series mostly up to about 92 µM; nearly all actives have a fitted effect of over 50% in size. The essentials: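 Cells (CHO, stable ADRB2 overexpression) incubated 18-20hr at 37C; compounds added from DMSO; agonist mix (1nM isoproterenol, 100uM IBMX, 25uM Ro-20-1724) added; 0.5hr RT; d2-cAMP and anti-cAMP-cryptate added; 1hr RT; 665/615 nm read.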
Sequence of Beta-2 adrenergic receptor (Homo sapiens) (P07550 whole entry, looked up): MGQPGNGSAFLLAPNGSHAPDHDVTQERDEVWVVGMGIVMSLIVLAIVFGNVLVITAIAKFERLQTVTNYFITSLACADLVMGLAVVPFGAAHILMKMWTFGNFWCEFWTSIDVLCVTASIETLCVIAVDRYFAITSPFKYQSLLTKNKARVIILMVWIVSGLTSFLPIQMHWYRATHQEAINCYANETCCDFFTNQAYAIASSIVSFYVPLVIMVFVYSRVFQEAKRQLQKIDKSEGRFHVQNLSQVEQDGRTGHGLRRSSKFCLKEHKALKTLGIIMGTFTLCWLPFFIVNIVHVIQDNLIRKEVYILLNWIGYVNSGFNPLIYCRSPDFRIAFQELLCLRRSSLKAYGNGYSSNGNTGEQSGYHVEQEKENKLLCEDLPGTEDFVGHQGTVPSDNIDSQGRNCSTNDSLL

The target is the same in test [17]. The test can be described thus: Adrenergic beta2 receptor (ADRB2) small molecule agonists, cell-based qHTS assay (AID 1963593).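 Note: CHO cells stably overexpressing human ADRB2.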 The method, boiled down: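 CHO cells stably over-expressing ADRB2 were plated overnight at 37C, then dosed with compounds plus a stimulation mix containing 100uM IBMX and 25uM Ro-20-1724 for 0.5hr at room temperature. cAMP was measured by HTRF competition, 1hr.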

For test [18], the target named is D(2) dopamine receptor (Homo sapiens) (UniProt P14416). Put plainly: Dopamine D2 receptor (DRD2) small molecule agonists, cell-based qHTS assay (AID 1963594). Note: nearly all actives have a fitted effect of over 35% in size. The essentials:
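HEK293 cells stably expressing human DRD2, pre-treated with PDE inhibitor Ro20-1724 (0.1 mM final) and compound 10 min at room temperature, then stimulated with NKH477 (200nM […]) for 30 min. cAMP read by HTRF (665/620 nm).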

Test [19] shares this target. Put plainly: Dopamine D2 receptor (DRD2) small molecule antagonists, cell-based qHTS assay (AID 1963595; active = well fitted inhibition curve with a large enough effect in the signal ratio in the repeat runs, with a control signal flat; the % refers to the signal ratio; note: potency is the fitted concentration of half-maximal effect). The essentials:
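Cells were plated and grown for 24 h at 37 °C. Ro20-1724 (0.1 mM final) went in first, then compound for 10 min. NKH477 (200 nM) with quinpirole (12 nM) followed for 30 min at RT, then HTRF detection reagents for 1 h.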

Values without a mark were called inactive. Inconclusive results are not listed. Activity calls are given as the source filed them. Unless noted, calls come from the whole dose curve.
% is set by controls: 0 for no effect and ±100 for the full control effect.

Sequence of Gonadotropin-releasing hormone receptor (Homo sapiens) (P30968 whole entry, looked up): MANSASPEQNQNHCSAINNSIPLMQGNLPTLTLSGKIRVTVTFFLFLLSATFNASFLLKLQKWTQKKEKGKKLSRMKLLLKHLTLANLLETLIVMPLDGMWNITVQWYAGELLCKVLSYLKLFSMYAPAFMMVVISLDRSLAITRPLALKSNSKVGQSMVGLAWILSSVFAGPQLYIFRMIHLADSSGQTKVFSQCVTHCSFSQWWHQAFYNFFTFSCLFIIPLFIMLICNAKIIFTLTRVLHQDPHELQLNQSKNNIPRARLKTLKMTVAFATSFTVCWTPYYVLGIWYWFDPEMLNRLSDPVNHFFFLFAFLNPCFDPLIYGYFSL
Sequence of D(2) dopamine receptor (Homo sapiens) (P14416 whole entry, looked up): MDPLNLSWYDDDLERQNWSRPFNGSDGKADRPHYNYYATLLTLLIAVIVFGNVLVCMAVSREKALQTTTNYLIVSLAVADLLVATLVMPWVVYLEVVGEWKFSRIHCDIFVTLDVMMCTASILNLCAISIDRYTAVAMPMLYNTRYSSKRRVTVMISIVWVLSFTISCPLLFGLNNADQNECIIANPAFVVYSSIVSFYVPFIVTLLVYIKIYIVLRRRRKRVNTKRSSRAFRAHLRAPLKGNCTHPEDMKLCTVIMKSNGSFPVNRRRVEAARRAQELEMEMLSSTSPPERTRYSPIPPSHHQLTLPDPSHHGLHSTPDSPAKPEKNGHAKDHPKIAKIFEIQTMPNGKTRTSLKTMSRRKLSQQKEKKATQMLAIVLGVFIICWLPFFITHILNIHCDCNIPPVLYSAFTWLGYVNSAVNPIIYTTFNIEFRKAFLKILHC

Regarding `CCCCOc1cc(C(=O)OCCN(CC)CC)ccc1N`, the Potency result in test [1], in [2], in test [3], in test [6], in [7] and in test [8] was “inactive” each time. Further, the Potency result in test [9], in [10], in [11], in test [12], in test [13] and in test [14] was “inactive” throughout. Moreover, the Potency entry in test [15], in test [16], in [17], in test [18] and in [19] was “inactive” in each case. Also, the result in test [4] and in test [5] was inactive.

On to `CCC(=O)O[C@]1(C(=O)COC)[C@@H](C)C[C@H]2[C@@H]3CCC4=CC(=O)C=C[C@]4(C)C3(F)[C@@H](O)C[C@@]21C` (some centres not stated), for which the Potency result in [1], in test [2], in test [3], in test [6], in [7] and in test [8] was “inactive” in each case. Moreover, the Potency entry in test [9], in test [10], in [11], in [12], in [13] and in test [14] was “inactive” in each case. The Potency entry in [16] and in test [19] was “inactive” throughout. For the same compound, the outcome in test [4] and in [5] was inactive.

`CC[N+]1(CC)CCC(=C(c2ccccc2)c2ccccc2)C1C` (configuration not stated): the Potency result in [1], in test [2], in [3], in test [6], in test [7] and in [8] was “inactive” each time. The Potency entry in [9], in test [10], in test [11], in [12], in test [14] and in test [15] was “inactive” throughout. In addition, the Potency entry in test [16], in [18] and in test [19] was “inactive” in each case. Moreover, the outcome in test [4] and in [5] was inactive. The Potency in test [13] is 0.0259 µM (active).

For the compound `CC1CCc2cc(F)cc3c(=O)c(C(=O)O)cn1c23` (configuration not stated), the Potency entry in test [1], in test [2], in test [3], in test [6], in [7] and in test [8] was “inactive” in each case. Further, the Potency entry in test [9], in [10], in test [11], in test [12], in [14] and in [15] was “inactive” each time. Moreover, the Potency entry in test [16], in test [17], in test [18] and in test [19] was “inactive” each time. Moreover, the result in test [4] and in test [5] was inactive.

For `CCCC(=O)O[C@]1(C(=O)CC)CC[C@H]2[C@@H]3CCC4=CC(=O)CC[C@]4(C)[C@H]3[C@@H](O)C[C@@]21C`, the Potency result in [1], in [2], in test [3], in test [6], in test [7] and in test [8] was “inactive” each time. The Potency result in test [9], in test [10], in [11], in test [12], in test [13] and in [14] was “inactive” throughout. Moreover, the Potency entry in [16], in test [18] and in [19] was “inactive” in each case. Besides, the outcome in [4] and in [5] was inactive.

With `CCCC(C(=O)OCCN(CC)CC)(c1ccccc1)c1ccccc1`, the Potency entry in test [1], in [2], in test [3], in test [6], in [7] and in test [8] was “inactive” in each case. Moreover, the Potency entry in test [9], in test [10], in test [11], in test [12], in [13] and in [14] was “inactive” in each case. In test [18], the Potency result is “inactive”. In addition, the result in test [4] and in test [5] was inactive. In addition, the Potency in test [19] is 26.6 µM (active).

`C/C(=C(\CCOP(=O)(O)O)SC(=O)c1ccccc1)N(C=O)Cc1cnc(C)nc1N`: the activity change, negative = cytotoxicity in test [1] is -6.37% [at 8.39 µM]; in [8] it was 1.21% [at 5.99 µM]; in test [9] it was 1.33% [at 5.99 µM]; in test [10] it was 10.8% [at 5.99 µM]. Moreover, the activity, positive = activation in [2] is -0.129% [at 8.39 µM]. In addition, in [3], the activity change is -0.163% [at 5.22 µM, hits give high values]. Also, the activation in [4] was -0.956% [at 6.97 µM]; in [5], -0.0907% [at 5.23 µM]; in [6], -1.03% [at 5.99 µM]; in [7] it was -4.95% [at 5.99 µM]; in test [11], 1.46% [at 5.99 µM]; in [12], -0.64% [at 7.02 µM]. Also, the activation in test [14] was -0.572% [at 6.97 µM]; in test [18], 3.76% [at 8.39 µM]. The activity, negative = inhibition in test [13] was 1.74% [at 5.58 µM]. Further, the activity change, negative = inhibition in [15] was 1.78% [at 8.39 µM]; in test [16] it was 2.25% [at 8.39 µM]; in test [19] it was 2.34% [at 8.38 µM].
